Sampled rows, rich in hits. Any-hit rate of the full collection: about 4%.
Gli-Sufu block = Gli-Sufu pathway antagonism | Sufu-KO-LIGHT fibroblasts, Gli luciferase reporter luminescence | AID 588413 | hit rate 0.74% among 340,000 | inhibition, % at 5 µM;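 active = inhibition above about 55%, limit read from the data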
Shn3 inh set2 = reduces Shn3 3'UTR luciferase signal in osteoblasts. inhibition, % at 12.5 µM. Clone20 osteoblast Shn3 3'UTR firefly luciferase, 24 h. hit rate 0.52% among 360,000;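 active = mean inhibition of at least 75% with every replicate also reaching 75%; inconclusive = mean inhibition at least 75% but some replicate below; inactive = mean inhibition below 75%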
Mdm2 MdmX PPI = disrupts the human Mdm2-MdmX interaction; SaOS-2 split-luciferase Mdm2/MdmX complementation, luminescence; inhibition, % at 8 µM; hit rate 3% among 330,000;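 active = inhibition of at least 50% at 8 µM in the primary screen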
Target sequence (O15151 whole entry, looked up): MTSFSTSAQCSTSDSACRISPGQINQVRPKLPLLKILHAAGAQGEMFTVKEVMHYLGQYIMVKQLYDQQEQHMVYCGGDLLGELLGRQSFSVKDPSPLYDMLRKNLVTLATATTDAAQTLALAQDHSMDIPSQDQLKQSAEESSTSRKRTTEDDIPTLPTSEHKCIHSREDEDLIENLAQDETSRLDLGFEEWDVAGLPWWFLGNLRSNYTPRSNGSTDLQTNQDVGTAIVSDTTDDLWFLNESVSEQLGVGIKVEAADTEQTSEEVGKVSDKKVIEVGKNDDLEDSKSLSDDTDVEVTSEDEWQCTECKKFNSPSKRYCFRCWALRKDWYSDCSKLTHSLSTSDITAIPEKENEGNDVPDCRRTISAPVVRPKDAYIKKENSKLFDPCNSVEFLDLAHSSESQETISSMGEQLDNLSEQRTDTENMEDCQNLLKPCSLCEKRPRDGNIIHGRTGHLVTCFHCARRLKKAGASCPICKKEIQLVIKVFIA
Target sequence (Q00987 whole entry, looked up): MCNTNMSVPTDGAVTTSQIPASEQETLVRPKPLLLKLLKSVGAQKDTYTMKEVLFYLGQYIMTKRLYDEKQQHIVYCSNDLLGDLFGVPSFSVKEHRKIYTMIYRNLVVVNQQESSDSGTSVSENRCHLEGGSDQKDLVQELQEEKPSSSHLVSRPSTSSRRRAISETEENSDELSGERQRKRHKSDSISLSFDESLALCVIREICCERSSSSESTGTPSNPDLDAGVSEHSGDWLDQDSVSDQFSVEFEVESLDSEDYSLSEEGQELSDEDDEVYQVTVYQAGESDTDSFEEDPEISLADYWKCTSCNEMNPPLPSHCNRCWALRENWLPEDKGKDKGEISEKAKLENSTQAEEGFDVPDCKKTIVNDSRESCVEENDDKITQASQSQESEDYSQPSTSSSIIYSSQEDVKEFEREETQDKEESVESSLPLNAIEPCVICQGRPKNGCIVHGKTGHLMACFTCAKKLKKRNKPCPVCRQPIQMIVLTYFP
PAX8 reporter = lowers PAX8-driven luciferase in RMG-I cells; inhibition, % at 12.6 µM; RMG-I TPO-luciferase reporter, SteadyGlo, 24 h; AID 652154; hit rate 1.2% among 360,000;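 active = mean replicate inhibition at least 60% with every replicate also reaching 60%; inconclusive = only one of the two criteria is met; inactive = mean below 60% and not all replicates reaching 60%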;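 also: luciferase light reporting Pax8 driven TPO promoter activity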
CSC inhib = blocks cancer stem cells | cancer stem cell-like cells viability, luminescence | inhibition, % at 7.5 µM | hit rate 1.1% among 300,000 | AID 2717; in the data active = inhibition above about 75%; inconclusive = no clear call, values can overlap the other calls; tested in HMLE shEcad cells
Beta apoptosis = beta cell apoptosis inhibition; protection from apoptosis, % (test concentration not listed); hit rate 0.8% among 300,000; INS-1E cytokine-induced death, ATP luminescence, 48 h; percent of positive-control rescue, neutral wells zero;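 active = Every replicate reaches about 75%, or at least half do and their mean reaches it too, limit read from the data; inconclusive = At least half of replicates reach the limit but their mean does not; inactive = Under half of replicates reach the limit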;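 also: higher means more ATP so stronger rescue from cytokine killing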
Mdm2-MdmX conf = human Mdm2/MdmX binding inhibition, confirmed; inhibition, % at 8 µM; AID 489028; hit rate 55% among 10,000; shares compounds with Mdm2 MdmX PPI; luminescent assay; in the data active = inhibition above about 40%
FLuc counter = counter-screen for Mdm2/MdmX inhibitors: full-length luciferase | shares compounds with Mdm2 MdmX PPI | SaOS-2 full-length luciferase counterscreen, luminescence | inhibition, % at 8 µM | hit rate 77% among 6,200 | AID 504607;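 active = mean inhibition at 8 µM reaching about 37%, which flags the compound as non-specific, limit read from the data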;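 also: p53-null SaOS-2 cells with luciferase driven by a doxycycline-inducible promoter; compound on cells about two nights before reading with doxycycline added after day one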
Numbers stand for hits; . = inactive; ? = inconclusive; / = no result given.

SMILES | Gli-Sufu block | Shn3 inh set2 | Mdm2 MdmX PPI | PAX8 reporter | CSC inhib | Beta apoptosis | Mdm2-MdmX conf | FLuc counter
O=C(N/N=C/c1cc(Br)c(O)c(Br)c1O)c1cccnc1 | . | . | . | . | . | . | / | /
O=C(Nc1ccccc1F)N1CCCCN2[C@H](C1)[C@@H](c1ccc(-c3cccnc3)cc1)[C@@H]2CO | / | / | / | . | / | / | / | /
O=C(Oc1c(CN2CCOCC2)cc(Cl)c2cccnc12)c1ccccc1F | . | . | . | . | . | . | / | /
C=CCc1cccc(/C=N/NC(=O)c2ccccc2OC)c1O | . | . | 66 | . | . | 94 | 70 | 47
C[C@@H]1CN([C@H](C)CO)C(=O)c2cc(NC(=O)Nc3ccc(C(F)(F)F)cc3)ccc2O[C@H]1CN(C)S(=O)(=O)c1ccccc1 | . | . | 74.3 | . | . | . | . | /
COc1ccc(-c2ccc3c(c2)[C@@H]2[C@@H](CCN2C(=O)NC2CCCC2)[C@H](CO)N3C)cc1 | / | / | / | . | / | / | / | /
Cc1cc(=O)oc2cc(OCC(=O)N3c4ccccc4CC3C)ccc12 (stereo unspecified) | . | . | 51 | / | / | . | 62 | 46
Cc1cc(NCCCN2CCOCC2)n2ncc(-c3ccccc3)c2n1 | . | . | . | / | . | . | / | /
CC(C)(C)NC(=O)CN(c1cccc([N+](=O)[O-])c1)S(=O)(=O)c1ccccc1 | . | . | . | . | . | / | / | /
Cn1c(=O)n(C)c2cc([N+](=O)[O-])c(N3CCN(S(=O)(=O)c4ccc(C(C)(C)C)cc4)CC3)cc21 | . | 85 | 60 | / | . | . | . | 70
COc1ccc(C(=O)c2ccc(N(C)C)cc2)c(OC)c1 | . | . | 62 | / | . | . | 48 | 37
CCN(CC)CCCN=C1N[C@@H](c2cccc(C(F)(F)F)c2)C(C(=O)OC)=C(C)N1CC | . | . | 100 | . | / | . | 75 | .
CCOc1ccccc1NC(=O)c1ccc(C(=O)Nc2ccccc2OCC)nc1 | . | . | 91 | . | . | . | . | /
C[C@@H]1CCCCO[C@@H](CN(C)Cc2ccc(C(=O)O)cc2)[C@@H](C)CN([C@H](C)CO)C(=O)c2cc(NC(=O)c3ccccc3)ccc2O1 | / | / | / | . | / | / | / | /
COc1cccc(CNC(=O)C[C@H]2CC[C@@H](NS(=O)(=O)c3ccccc3OC)[C@@H](CO)O2)c1 | / | / | / | . | / | / | / | /
COc1ccc(-c2ccc3c(c2)c(-c2cccs2)c(-c2cc(OC)cc(OC)c2)n3C)cc1 | . | . | . | . | . | . | / | /
CCC(=O)NC[C@@H]1[C@@H](c2ccccc2)[C@H](CO)N1C(=O)C1CCC1 | / | / | / | . | / | / | / | /
CN(C)S(=O)(=O)c1ccc(N2CCCC2)c(C(=O)Nc2nc(-c3cc(F)ccc3F)cs2)c1 | . | . | 55 | . | . | . | 47 | 48
CCN(CC)CCNC(=O)c1ccc2c(c1NCCO)C(=O)c1ccccc1C2=O | . | . | 91.1 | 69.0 | . | 116.0 | 83.7 | .
CC(=O)NC[C@H]1[C@@H](c2ccc(-c3cccnc3)cc2)[C@H](CO)N1C(=O)C1CC1 | / | / | / | . | / | / | / | /
CCNC(=O)C[C@H]1CC[C@@H]2[C@H](COc3ccc(NC(=O)c4cccc(C(F)(F)F)c4)cc3C(=O)N2C)O1 | / | / | / | . | / | / | / | /
COc1ccc(C(=O)Nc2ccc3c(c2)C(=O)N(C)C[C@H](OC)[C@@H](C)CN(C)[C@H](C)CO3)cc1 | / | / | / | . | / | / | / | /
C=CCc1cccc([C@@H]2[C@@H](C)CC[C@H]3C(=O)N4[C@@H](c5cc(OC)c(OC)c(OC)c5)c5[nH]c6ccccc6c5C[C@H]4C(=O)N23)c1 | / | / | 71 | / | . | . | 63 | 60
C[C@H](CO)N1C[C@H](C)[C@H](CN(C)C(=O)Nc2ccc(C(F)(F)F)cc2)Oc2ccc(NC(=O)Nc3ccc(C(F)(F)F)cc3)cc2C1=O | / | / | / | . | / | / | / | /
CC(NC(=O)c1ccc(CS(C)(=O)=O)cc1)c1ccc(-c2ccccc2)cc1 (stereo unspecified) | . | . | 52 | . | . | . | . | /
SMILES | Gli-Sufu block | Shn3 inh set2 | Mdm2 MdmX PPI | PAX8 reporter | CSC inhib | Beta apoptosis | Mdm2-MdmX conf | FLuc counter
CCCNC(=O)c1nnsc1S(=O)(=O)c1ccc(Cl)cc1 | . | 92 | 96 | 112 | / | / | 100 | 51
Cc1noc(C)c1NC(=O)N(C)C[C@H]1Oc2ccc(NC(=O)Cc3ccccc3)cc2CC(=O)N([C@@H](C)CO)C[C@@H]1C | / | / | / | . | / | / | / | /
COc1ccc(-c2cnc3c(c2)C(=O)N([C@@H](C)CO)C[C@H](C)[C@H](CN(C)C(=O)C2CCCCC2)O3)cc1 | / | / | / | . | / | / | / | /
CCOC(=O)c1c(NC(=O)CSc2nnnn2-c2ccccc2OCC)sc2c1CC(C)(C)NC2(C)C | . | . | 57.6 | / | . | . | 41.5 | 73.0
Cc1c(/C=N/NC(=O)c2cccs2)c2ccccc2n1Cc1ccccc1Cl | . | . | 71.5 | . | . | . | 64.8 | 89.6
C=CCc1cccc(/C=N/NC(=O)C(C)Nc2ccc(C)cc2)c1O (stereo unspecified) | . | . | 70 | . | . | . | 67 | 42
COC(=O)CC1COc2ccccc2N1S(=O)(=O)c1ccc(OC)cc1 (stereo unspecified) | . | . | 55 | . | . | . | 51 | 61
O=C(Nc1ccc(F)cc1)Nc1ccc2c(c1)[C@H]1C[C@@H](CC(=O)N3CCCCC3)O[C@H](CO)[C@H]1O2 | / | / | / | . | / | / | / | /
CCOC(=O)c1cc(-c2cc(OC)c(OC)c(OC)c2)nc2c1c(=O)[nH]c(=O)n2Cc1ccccc1 | . | . | 57 | . | . | . | 56 | 86
COc1ccc([C@H]2CC(=O)C=C(c3cc(Br)ccc3OC)C2)cc1 | . | . | 50 | . | / | . | 44 | 47
CCOC(=O)c1c(NC(=O)Cn2nc([N+](=O)[O-])c(Br)c2C)sc2c1CCC(C)C2 (stereo unspecified) | . | . | 58 | / | . | . | . | /
CCC(=O)NC(NC(=S)Nc1cccc2cccnc12)C(Cl)(Cl)Cl (stereo unspecified) | . | . | . | . | . | . | / | /
COc1ccc(-c2csc(NC(=O)C3CCN(c4ncnc5sc(C)c(C)c45)CC3)n2)cc1OC | 72.4 | 95.6 | 68.2 | . | . | 112.5 | 67.8 | 45.2
CCC(=O)Nc1ccc(NC(=S)NC(=O)c2cc3ccccc3o2)cc1 | . | . | . | . | . | . | / | /
CC(C)(C)NC(=O)Cn1nnc(-c2ccccc2NC(=O)c2cnccn2)n1 | . | . | . | . | / | . | / | /
NC(=O)CC(NC(=O)Cc1cccc2ccccc12)c1ccc(NC2CCN(Cc3ccccc3)CC2)c([N+](=O)[O-])c1 (stereo unspecified) | . | . | 55 | . | . | / | . | /
O=C(Nc1cccc(F)c1)N1CC(=O)N2[C@H](C1)[C@@H](c1ccc(-c3ccc(F)cc3)cc1)[C@@H]2CO | / | / | / | . | / | / | / | /
Cc1cc(Br)c(OCc2ccc(C(=O)N/N=C/c3ccc[nH]3)cc2)c(Br)c1 | 83 | 97 | 98 | 95 | 98 | 117 | 94 | .
O=C(CC1CC1)N1[C@H](CO)[C@@H](c2ccccc2)C12CN(Cc1cccnc1)C2 | / | / | / | . | / | / | / | /
C[C@@H](O)C#Cc1cnc2c(c1)C(=O)N([C@@H](C)CO)C[C@H](C)[C@H](CN(C)Cc1ccc(-c3ccccc3)cc1)O2 | / | / | / | . | / | / | / | /
O=C(Nc1cc(F)ccc1F)N1CC(=O)N2[C@H](C1)[C@@H](c1ccc(-c3cccc(F)c3)cc1)[C@@H]2CO | / | / | / | . | / | / | / | /

Screening data deposited in PubChem BioAssay by several laboratories.
